# Hit rate of the full screen: of about 360,000 compounds, about 25,000 (6.9%) were called active. About 9% were inconclusive and are not listed. Calls come from the whole dose curve; as a rule, active = well fitted inhibition curve with a large enough effect; inconclusive = small, poorly fitted or top-dose-only effect; inactive = flat fitted curve, though single readings scatter. The entries come from a sample that favours actives as a whole.
# Target: Luciferin 4-monooxygenase (Photinus pyralis) (UniProt P08659)
# Test: qHTS profiling assay for firefly luciferase inhibitor/activator using purifed enzyme and Km concentrations of substrates (counterscreen for miR-21 project); note: nearly all actives have a fitted effect of over 55% in size;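 for activity change, negative = inhibition: plate controls were vehicle for no effect and reference inhibitor for full effect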
# Conditions: purified FLuc, luminescence inhibition; series mostly up to 57.5 µM; activity change, negative = inhibition: at the top concentration
# Procedure, shortened: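 Purified P. pyralis luciferase (10nM final) with 10uM D-luciferin and 10uM ATP (Km levels) in 50mM Tris acetate pH 7.5, 10mM Mg acetate, 0.01% Tween-20, 0.05% BSA; qHTS 6-point titration, ~60 µM downward; luminescence read.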
# Potency is the fitted concentration of half-maximal effect.
# Sequence of Luciferin 4-monooxygenase (Photinus pyralis) (P08659 whole entry, looked up): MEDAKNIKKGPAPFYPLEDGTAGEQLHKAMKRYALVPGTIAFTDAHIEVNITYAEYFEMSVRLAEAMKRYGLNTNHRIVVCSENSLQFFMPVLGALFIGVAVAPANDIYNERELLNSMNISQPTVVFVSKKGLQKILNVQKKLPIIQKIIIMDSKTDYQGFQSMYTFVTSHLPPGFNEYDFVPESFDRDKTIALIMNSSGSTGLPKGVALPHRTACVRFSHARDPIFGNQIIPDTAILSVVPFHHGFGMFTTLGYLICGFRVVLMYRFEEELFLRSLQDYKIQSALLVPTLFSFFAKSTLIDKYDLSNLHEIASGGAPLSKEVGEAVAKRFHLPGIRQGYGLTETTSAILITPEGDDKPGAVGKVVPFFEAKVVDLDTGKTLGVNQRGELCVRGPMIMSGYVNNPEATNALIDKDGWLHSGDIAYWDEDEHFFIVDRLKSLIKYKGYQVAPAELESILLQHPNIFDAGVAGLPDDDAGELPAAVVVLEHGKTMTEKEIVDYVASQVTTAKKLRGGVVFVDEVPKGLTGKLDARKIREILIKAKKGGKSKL
Compound,"activity change, negative = inhibition",Potency
Cc1cc2c(cc1S(=O)(=O)CCC(=O)Nc1ccc(OC(F)(F)F)cc1)OCC(=O)N2,-15.7% (inactive),–
CCCOC(=O)c1c(NC(=O)c2cc3nc(-c4ccc(OC)cc4)cc(C(F)(F)F)n3n2)sc2c1CCCC2,-5.72% (inactive),–
COc1ccc(C(=O)CSc2nnnn2C)c(OC)c1,-3.87% (inactive),–
CC(C)(C)OC(=O)Nc1ccc([C@@H](NC(=O)OC(C)(C)C)C(=O)OC(C)(C)C)cc1,2.72% (inactive),–
COc1ccc(N2CCN(C(=O)CSc3nnc4ncccn34)CC2)cc1,2.29% (inactive),–
O=c1oc2ccccc2cc1-c1cn(-c2ccccc2)c(=S)[nH]1,–,0.849 µM (active)
CC(C)[C@H](NC(=O)N1CCn2c1nc1ccccc12)C(=O)NCCc1ccccc1,0.834% (inactive),–
CCCn1ccc2c(OCC(=O)NCc3ccc(F)cc3)cccc2c1=O,5.31% (inactive),–
CCOc1ccc(S(=O)(=O)N(CC(=O)NCCSCc2ccc(C)cc2)c2ccccc2)cc1,0.976% (inactive),–
CCc1ccccc1NC(=O)Cn1c(=O)n(-c2cccc(C)c2)c(=O)c2c1c1cc(OC)ccc1n2C,-1.17% (inactive),–
C/C(CC(=O)Nc1cccc(F)c1)=N\NC(=O)C(=O)NC1CCCCC1,-1.86% (inactive),–
CCOC(=O)c1ccc(-c2ccc(/C=C(\C#N)C(=O)Nc3ccc(C)cc3)o2)cc1,-3.16% (inactive),–
O=C(CN1CCCCCC1)Nc1ccc(Br)cc1Br,–,16.9 µM (active)
O=C(CSc1nc(=O)n(Cc2cccnc2)c2c1CCC2)Nc1ccc(F)cc1F,-2.48% (inactive),–
O=C(CSc1nc2ncccc2[nH]1)Nc1ccc2c(c1)OCCO2,–,15.1 µM (active)
CCOC(=O)CCc1c(C)c(C#N)c2[nH]c3ccccc3n2c1=O,5.14% (inactive),–
Cc1nnc(SCc2nc3ccccc3nc2C)s1,-1.45% (inactive),–
COc1cc2cc(C(=O)N/N=C/c3cccc(OC)c3OC)[nH]c2cc1OC,–,16.9 µM (active)
C/C(=N/NC(=O)C1COc2ccccc2O1)c1ccco1 (stereo unspecified),2.51% (inactive),–
S=C(NCc1cccnc1)Nc1ccc(Cl)cc1Cl,-0.282% (inactive),–
O=C(O)c1c(CNCc2cccc(F)c2)c2ccccc2n1Cc1ccccc1,-11.7% (inactive),–
Cc1cc(NC(=O)c2cccc(N3C(=O)CCC3=O)c2)no1,3.05% (inactive),–

Compound,"activity change, negative = inhibition",Potency
CCCN(CCC)C(=O)C(Cc1ccccc1)NS(=O)(=O)c1ccc2c(c1)c(=O)n(C)c(=O)n2C (stereo unspecified),-0.122% (inactive),–
CCCCCCOc1ccc(OC(=O)c2cccnc2)cc1,-18.5% (inactive),–
COc1ccc(-n2ncc3c(SCC(=O)NNC(C)=O)ncnc32)cc1,–,16.9 µM (active)
CC(CC(=O)Nc1ccccc1)n1ccnc1 (stereo unspecified),-1.48% (inactive),–
Nc1nc(-c2sc3nc4c(cc3c2N)CCCC4)nc(N2CCOCC2)n1,–,0.675 µM (active)
CC(C)(C)OC(=O)N1CCC(c2c(C(=O)NCc3ccccn3)cnn2-c2ccc(F)cc2)CC1,0.137% (inactive),–
CC(C(=O)N1CCc2ccccc21)N(C)CC(=O)Nc1ccc(F)cc1 (stereo unspecified),-1.04% (inactive),–
O=C(NCc1ccc2c(c1)OCO2)c1ccc(Cl)s1,-19.5% (inactive),–
CCOC(=O)C1=C(c2ccccc2)N=C2SCC(=O)N2C1c1ccc(O)c(OC)c1 (stereo unspecified),-1.7% (inactive),–
CSc1nn(Cc2cccc(C)c2)c(N)c1S(=O)(=O)c1ccccc1,4.36% (inactive),–
COc1ccc(C(=O)NC2CC(C)(C)Cc3c2cnn3-c2ccccc2)c(OC)c1 (stereo unspecified),2.3% (inactive),–
CCC(CC)c1nnc(NC(=O)/C=C/c2ccco2)s1,2.36% (inactive),–
CCN(CC)S(=O)(=O)c1ccc2c(c1)N(CC(=O)NCC(C)c1ccccc1)C(=O)CO2 (stereo unspecified),-3.19% (inactive),–
COc1cc(C=O)ccc1Oc1nnnn1-c1ccccc1,5.93% (inactive),–
Nc1nc(SCC(=O)NCCN2CCOCC2)nc2sc3c(c12)CCC3,-15.9% (inactive),–
COc1cc(OC)cc(-c2nc(=S)n3ccsc3n2)c1,4.32% (inactive),–
O=Cc1ccc(Oc2cccc(C(F)(F)F)c2)nc1,-3.32% (inactive),–
CN(C(=O)CSc1nnc(C2CC2)n1C)C1CCCc2ccccc21 (stereo unspecified),1.86% (inactive),–
Fc1cccc(-n2ncc3c2ncn2nc(-c4ccccc4Cl)nc32)c1,-1.28% (inactive),–
CCc1ccc(NC(=O)c2cc(S(=O)(=O)NC3CCCCCC3)ccc2F)cc1,-8.51% (inactive),–
O=C(Nc1ccccc1Cl)c1ccc2nsnc2c1,–,19 µM (active)
O=C(O)CC/C(=C\c1cc2c(cc1Br)OCO2)c1nc2ccccc2s1,-2.88% (inactive),–

Compound,"activity change, negative = inhibition",Potency
COCCNC(=O)c1ccccc1-c1nc(-c2ccccc2Cl)no1,–,12 µM (active)
CCOc1ccc(-c2nonc2NC(=O)c2oc3ccc(CC)cc3c2C)cc1,-1.22% (inactive),–
COc1cc2ccccc2cc1C(=O)Nc1nc(C)c(C(C)=O)s1,–,4.78 µM (active)
COc1cc(C(C)=O)ccc1OC(=O)CN1C(=O)c2ccccc2C1=O,-1.95% (inactive),–
O=C(COc1cccc(-n2cnnn2)c1)NCCC1=CCCCC1,-0.634% (inactive),–
CCOC(=O)c1cccc(NS(=O)(=O)c2cc(-c3cnc(C)o3)ccc2OC)c1,-15.8% (inactive),–
C[C@H](OC(=O)n1ccnc1)[C@@H]1O[C@@]2(C)CCC[C@@H]1O2,-2.13% (inactive),–
Cc1ccc(-n2c(SCC(=O)Nc3cccc(F)c3)nc3c(oc4ccccc43)c2=O)cc1C,-9.06% (inactive),–
COc1cccc(CNC(=O)COc2cc(O)c3c(c2)OC(C)(C)CC3=O)c1,-10.3% (inactive),–
Cc1cc(NC(=O)COn2nnc3ccccc32)no1,4.3% (inactive),–
COC(=O)[C@@H]1CCCN1C(=O)c1cc(COc2cccc3cccnc23)on1,-2.66% (inactive),–
CCN(CC)c1nn2c(=O)c(C(=O)NCCc3ccccc3)cnc2s1,3.21% (inactive),–
COc1cccc(CNC(=O)CCC(=O)N2CC3CCCN3c3ccccc32)c1 (stereo unspecified),-10.7% (inactive),–
COc1ccc(CCNC(=O)CCc2ccccc2O)cc1OC,3.81% (inactive),–
COc1ccc(C(=O)NCC(=O)N/N=C/c2cccnc2)cc1,2.39% (inactive),–
O=C(O)c1ccc(/C=N/NC(=S)NCc2ccccc2)cc1,-4% (inactive),–
Cc1ccc(Cl)cc1N1CCN(C(=O)c2cn(C)c3ccc(S(=O)(=O)N(C)C4CCCCC4)cc3c2=O)CC1,-2.62% (inactive),–
Cc1csc(SCC(=O)Nc2sccc2C#N)n1,–,2.13 µM (active)
CCOc1ccc(NCCC(=O)c2ccc3c(c2)OCO3)cc1,–,21.3 µM (active)
COc1ccc(C2/C(=C(/O)c3ccccc3)C(=O)C(=O)N2C)c(OC)c1 (stereo unspecified),–,inactive
CC(Oc1ccccc1[N+](=O)[O-])C(=O)N/N=C/c1ccoc1 (stereo unspecified),2.82% (inactive),–
Cc1ccc(C(=O)CSc2nc(-c3ccccc3)nc3c2CCCC3)c(C)c1,-6.25% (inactive),–

Compound,"activity change, negative = inhibition",Potency
O=S(=O)(Nc1ccccc1N1CCOCC1)c1ccc(Cl)s1,0.325% (inactive),–
CCCOc1ccc(-c2nc(N)n[nH]2)cc1,–,13.5 µM (active)
Cc1ccc(C(=O)CSc2nc3ccccc3c(=O)n2N)o1,–,12 µM (active)
O=S(=O)(N1CCCCC1)N1CCNCC1,-0.119% (inactive),–
O=C(NNC(=O)C1CCC1)c1ccccc1,0.634% (inactive),–
CCOc1ccccc1N(CC)C(=O)Nc1cn(C)c(=O)c2ccccc12,-0.457% (inactive),–
Cc1ccc(S(=O)(=O)N(C)CC(=O)NCC(c2ccc(F)cc2)N2CCOCC2)cc1 (stereo unspecified),6.77% (inactive),–
CCN(CC)c1ccc(C2C(C(N)=O)=C(C)Nc3nc(SCc4ccccc4)nn32)cc1 (stereo unspecified),-0.212% (inactive),–
Cc1ccc(S(=O)(=O)N2CCC(C(=O)OCC(=O)N(C)c3ccccc3)CC2)cc1C,9.29% (inactive),–
O=C(c1cc(-c2ccc(O)cc2)on1)N1CCOCC1,–,9.53 µM (active)
O=C(NCc1ccccc1CN1CCCC1)C1CCN(S(=O)(=O)c2ccc(Cl)cc2)CC1,-0.436% (inactive),–
Cc1ccc(S(=O)(=O)n2nc(C)c(S(=O)(=O)N3CCCCCC3)c2C)cc1,-7.72% (inactive),–
Cc1nonc1C(=O)N/N=C/c1ccc(O)cc1,–,6.01 µM (active)
CSc1ccccc1C(=O)NCc1ccccc1,3.41% (inactive),–
COc1ccccc1CC(NC(C)=O)C(=O)NC1CCN(C(=O)Nc2ccccc2Cl)CC1 (stereo unspecified),-1.29% (inactive),–
COc1ccccc1CNC(=O)C(Cc1ccccc1)NS(=O)(=O)c1ccc2c(c1)oc(=O)n2C (stereo unspecified),-2.22% (inactive),–
COc1cccc(OCC(=O)Nc2ccccc2C(N)=O)c1,–,4.78 µM (active)
Cc1occc1-c1nnc(SCC(=O)NC2CCCCC2)o1,0.886% (inactive),–
Cc1ccc(C(=O)COC(=O)C(Cc2c[nH]c3ccccc23)NC(=O)c2ccc(Br)cc2)cc1 (stereo unspecified),0.131% (inactive),–
O=C(CSc1oc(-c2ccco2)nc1S(=O)(=O)c1ccccc1)c1ccc(Cl)cc1,-4.3% (inactive),–
O=C(CC(c1cccs1)N1Cc2ccccc2C1=O)Nc1ccc(F)cc1F (stereo unspecified),-8.01% (inactive),–
COc1cccc(NC(=O)CSc2cc(=O)n(C)c3ccc(Cl)cc23)c1,0.0415% (inactive),–

Compound,"activity change, negative = inhibition",Potency
CCCSc1nc2sc3c(c2c(=O)n1-c1cccc(Br)c1)CC(C)(C)OC3,0.901% (inactive),–
COc1ccc(-n2cnnc2SCC(=O)Nc2cccc(S(N)(=O)=O)c2)cc1,1.34% (inactive),–
COc1ccc(/C=C2\SC(=S)N(CCC(=O)Nc3cccc(C(=O)O)c3)C2=O)cc1OC,–,6.75 µM (active)
COC(=O)c1ccc(S(=O)(=O)N2CCc3ccccc3C2)cc1,1.73% (inactive),–
O=C(CSc1nnc(N2CCOCC2)n1-c1cccc(F)c1)N1CCN(c2ccccn2)CC1,1.86% (inactive),–
CCN(CC)CCCNC(=O)COc1ccc2oc3c(c2c1)CCCC3,-2.85% (inactive),–
CCOC(=O)c1c(NC(=O)/C=C/c2ccco2)sc(C)c1C,-11% (inactive),–
CCN1CCN(c2ncnc3c2cnn3-c2ccc(C)c(C)c2)CC1,–,9.53 µM (active)
COc1ccc(-c2cn3ccc(C)cc3n2)cc1,–,0.19 µM (active)
O=C1NC(c2ccncc2)Nc2sc3c(c21)CCCC3 (stereo unspecified),–,21.3 µM (active)
CCCCCn1c(=O)[nH]c2cc(C(=O)NCCCN3CCCCC3C)ccc2c1=O (stereo unspecified),2.1% (inactive),–
O=C(Nc1cccc2ccccc12)c1onc2c1CCCC2,–,8.49 µM (active)
CCCNc1ncnc2c1c(-c1ccccc1)cn2-c1ccc(OCC)cc1,-5.23% (inactive),–
Oc1cc(O)c2c(c1)OC(c1ccc(O)c(O)c1)C(O)C2 (stereo unspecified),5.83% (inactive),–
Cc1cccc(OCCCC(=O)Nc2sc3c(c2C(N)=O)CCC(C)C3)c1 (stereo unspecified),-8.63% (inactive),–
N#Cc1ccc(CN2CCN(CC(=O)Nc3ccccc3C(=O)NC3CC3)CC2)cc1,0.877% (inactive),–
COc1ccc(Oc2coc3cc(OC(=O)c4cncc(Br)c4)ccc3c2=O)cc1,-0.0286% (inactive),–
Cc1c(C(=O)NCc2ccccc2)cnn1-c1ccccc1,-24.9% (inactive),–

# Reference: PubChem BioAssay AID588342 (National Center for Advancing Translational Sciences (NCATS), 2011)
